Several values for one entry are separate records, joined by “and”; a condition that tells them apart may be missing. Equal values may be shown once. Results filed as inconclusive are left out. Activity calls are given as the source filed them. Unless noted, calls follow the shape of the dose curve; as a rule, active = well fitted curve in the direction sought with a large enough effect in the repeat runs; inconclusive = weak or mixed curves; inactive = no such curve, though single readings can be large; an effect the other way counts as inactive or inconclusive.

Results on 36 compounds are retold here after PubChem BioAssay (NCATS).

Cytochrome P450 2C9 (Homo sapiens), sequence (P11712 whole entry, looked up): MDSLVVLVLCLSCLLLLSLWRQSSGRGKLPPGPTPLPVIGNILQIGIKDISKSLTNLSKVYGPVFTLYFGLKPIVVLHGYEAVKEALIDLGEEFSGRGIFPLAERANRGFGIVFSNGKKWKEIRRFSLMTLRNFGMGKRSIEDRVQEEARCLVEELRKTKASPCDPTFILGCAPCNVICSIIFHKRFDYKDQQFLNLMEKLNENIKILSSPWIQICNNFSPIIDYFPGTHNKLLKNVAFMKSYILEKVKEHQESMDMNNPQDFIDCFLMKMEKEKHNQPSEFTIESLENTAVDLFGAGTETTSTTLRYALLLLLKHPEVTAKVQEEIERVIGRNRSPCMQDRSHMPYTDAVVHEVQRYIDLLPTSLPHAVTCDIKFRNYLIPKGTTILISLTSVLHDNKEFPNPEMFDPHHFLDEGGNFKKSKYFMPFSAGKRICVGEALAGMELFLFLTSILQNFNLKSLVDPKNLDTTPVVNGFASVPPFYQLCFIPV

Test system in one assay: not listed separately
Put plainly: A High-Content qHTS Against Drug Library for the Identification of Small Molecules that Inhibit DYT1 Early Onset Primary Dystonia-Associated Cell Pathology (AID 1645839; calls by dose curve). The conditions noted are these: HEK293 Flp-In EGFP-delE TorsinA, punctate imaging, 48 h; series mostly up to 46.1 µM; % pathology change, negative = correction: at the top concentration. In a few lines: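 High-content imaging quantified EGFP-TorsinA mislocalization in HEK293-derived cells inducibly expressing DYT1 mutant torsinA, after 48 h exposure to compound given together with tetracycline induction. Cell count served as a toxicity channel alongside %pathology.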
For `c1ccc2sc(SN3CCOCC3)nc2c1`, the “% pathology change, negative = correction” value (“% pathology change” for short) was 1.66% (inactive).
Turning to `COc1ccc(-c2cc(=S)ss2)cc1`, the “% pathology change” value was 0.349% (inactive).
On the same count and under the same terms, the same measure for `COC(=O)C1=C(C)NC(C)=C(C(=O)OCC(C)=O)C1c1ccccc1[N+](=O)[O-]` (configuration not stated): -8.69% (inactive); for `CCOc1ccc2nc(S(N)(=O)=O)sc2c1`: 2.69% (inactive); for `CCCCCCOc1ccccc1C(N)=O`: 1.27% (inactive).
The same measure, in the same setting: with `Clc1ccccc1-c1nc(-c2ccncc2)no1` the figure was -1.5% (inactive).
Same read-out and setting: the same measure for `Cc1c(C(=O)O)c(O)cc2c1C(=O)c1c(O)c([C@@H]3O[C@H](CO)[C@@H](O)[C@H](O)[C@H]3O)c(O)c(O)c1C2=O`: 0.374% (inactive); for `O=C(O)Cc1cccc(-c2cc(CCCCCCc3ccc(O[C@H]4O[C@H](CO)[C@@H](O)[C@H](O)[C@@H]4O)c(-c4cccc(CC(=O)O)c4)c3)ccc2O[C@H]2O[C@H](CO)[C@@H](O)[C@H](O)[C@@H]2O)c1`: -6.26% [at 0.369 µM] (inactive).
Regarding `O=C(Nc1ccc(C(=O)O)c(O)c1)c1ccccc1`, the “% pathology change” value is -0.899% (inactive).
Regarding `CNC(=O)c1c(I)c(NC(=O)CCCCC(=O)Nc2c(I)c(C(=O)O)c(I)c(C(=O)NC)c2I)c(I)c(C(=O)O)c1I`, the “% pathology change” value was 1.18% (inactive).
The same measure, in the same setting: with `C/C(=N\O)c1ccc(OCC(=O)N2CCCCC2)cc1` the figure was 3.19% (inactive).
On the same count and under the same terms, the same measure for `Cc1nc2ccccc2n1Cc1ccc(Cl)cc1`: -13.7% (inactive).
The same measure, in the same setting: the same measure for `Nc1nc2ccc([N+](=O)[O-])cc2s1`: 13% [at 91.7 µM] (inactive).
With `O=C(CCN1CCN(CCO)CC1)N1c2ccccc2Sc2ccc(C(F)(F)F)cc21`, the “% pathology change” value is 1.42% (inactive).
Still for that read-out and setting: the same measure for `c1ccc(CCNc2nc(-c3ccccc3)cs2)cc1`: 2.41% (inactive); for `CCCCCCCC/C=C/C(=O)O`: -24.3% (inactive); for `Cc1ccc(O)c(-n2nc3ccccc3n2)c1`: 15.4% (inactive).
Turning to `CN1CCN(c2cc3c(nn2)Oc2ccccc2N3C)CC1`, the “% pathology change” value is 20% [at 19.1 µM] (inactive).
Consider `CC(C(=O)O)c1ccc(C(=O)c2cccs2)cc1` (configuration not stated), for which the “% pathology change” value was -0.211% (inactive).
Still for that read-out and setting: with `Cc1[nH]cnc1CN1CCc2c(c3ccccc3n2C)C1=O` the figure was -11% (inactive).
On the same count and under the same terms, with `O=C(O)Cc1ccc(-c2ccccc2)cc1` the figure was -9.39% (inactive); with `COc1cc2c3cc1Oc1cc(ccc1O)C[C@@H]1c4c(cc(OC)c(O)c4Oc4ccc(cc4)C[C@@H]3N(C)CC2)CC[N+]1(C)C`, -1.45% (inactive).
Consider `CCCCCCCCCCCCCCCC(=O)OC(C)C`, for which the “% pathology change” value is 6.31% (inactive).
Still for that read-out and setting: with `c1ccc2sc(SSc3nc4ccccc4s3)nc2c1` the figure was -3.57% [at 19.1 µM] (inactive); with `CC(C)(C)c1nnc(NS(=O)(=O)c2ccc(N)cc2)s1`, 9.06% (inactive).

In the next assay the target is Cytochrome P450 2D6 (Homo sapiens) (UniProt P10635). Put plainly: Cytochrome P450 family 2 subfamily D member 6 (CYP2D6) small molecule antagonists: luciferase biochemical (cell-free) qHTS assay (AID 1645840). Also: nearly all actives have a fitted effect of over 55% in size. Also: potency is read from the fitted curve at half-maximal effect. As to activity change, negative = inhibition: % is scaled to controls: 0 for no effect and ±100 for the full control effect. The settings on record: P450-Glo CYP2D6 enzyme, luciferin luminescence, 1 h; series mostly up to 57.4 µM; activity change, negative = inhibition: at the top concentration. In a few lines: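 P450-Glo CYP2D6 system: proluciferin substrate converted by enzyme to luciferin, read by luminescence proportional to activity. Enzyme-substrate mix with compound 10 min at room temperature, then NADPH regeneration 1 h before detection reagent.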
Cytochrome P450 2D6 (Homo sapiens), sequence (P10635 whole entry, looked up): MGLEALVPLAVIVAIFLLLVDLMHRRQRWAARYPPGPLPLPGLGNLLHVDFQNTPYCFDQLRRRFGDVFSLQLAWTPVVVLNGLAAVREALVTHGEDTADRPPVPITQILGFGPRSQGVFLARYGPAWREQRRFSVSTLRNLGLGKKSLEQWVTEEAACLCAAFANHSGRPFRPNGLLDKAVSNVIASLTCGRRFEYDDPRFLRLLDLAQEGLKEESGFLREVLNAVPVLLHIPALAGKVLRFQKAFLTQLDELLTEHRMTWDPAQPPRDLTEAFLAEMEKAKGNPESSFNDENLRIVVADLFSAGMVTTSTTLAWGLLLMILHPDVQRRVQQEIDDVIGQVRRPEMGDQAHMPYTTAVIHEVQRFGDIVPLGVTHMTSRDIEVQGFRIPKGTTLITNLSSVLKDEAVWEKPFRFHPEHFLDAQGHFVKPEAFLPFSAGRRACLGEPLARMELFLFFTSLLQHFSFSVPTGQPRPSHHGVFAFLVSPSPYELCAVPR
`c1ccc2sc(SN3CCOCC3)nc2c1`: the “activity change, negative = inhibition” value was -7.75% (inactive).
The same measure, in the same setting: the same measure for `Cc1c(Nc2ncccc2C(=O)O)cccc1C(F)(F)F`: 0.558% (inactive); for `CCOc1ccc2nc(S(N)(=O)=O)sc2c1`: 2.14% (inactive).
Regarding `Cc1cc(O)c2ccccc2c1O`, the Potency was 11 µM (active).
On to `O=C(O)c1ccccc1Nc1cccc(C(F)(F)F)c1`, for which the “activity change, negative = inhibition” value is 8.92% (inactive).
In the case of `COC(=O)c1nc(Cl)c(Cl)nc1N`, the “activity change, negative = inhibition” value is 0.694% (inactive).
In the case of `Clc1ccccc1-c1nc(-c2ccncc2)no1`, the Potency is 3.47 µM (active).
Take `Cc1c(C(=O)O)c(O)cc2c1C(=O)c1c(O)c([C@@H]3O[C@H](CO)[C@@H](O)[C@H](O)[C@H]3O)c(O)c(O)c1C2=O`: the “activity change, negative = inhibition” value is -15.7% (inactive).
Same read-out and setting: with `O=C(O)Cc1cccc(-c2cc(CCCCCCc3ccc(O[C@H]4O[C@H](CO)[C@@H](O)[C@H](O)[C@@H]4O)c(-c4cccc(CC(=O)O)c4)c3)ccc2O[C@H]2O[C@H](CO)[C@@H](O)[C@H](O)[C@@H]2O)c1` the figure was -6.59% [at 0.91 µM] (inactive).
As to `O=C(Nc1ccc(C(=O)O)c(O)c1)c1ccccc1`, the Potency was 13.8 µM (active).
As for `COC(=O)Nc1nc2ccc(C(=O)C3CC3)cc2[nH]1`, the “activity change, negative = inhibition” value is 7.84% (inactive).
The same measure, in the same setting: the same measure for `CNC(=O)c1c(I)c(NC(=O)CCCCC(=O)Nc2c(I)c(C(=O)O)c(I)c(C(=O)NC)c2I)c(I)c(C(=O)O)c1I`: -2.19% (inactive).
As to `S=c1[nH]c2ccccc2s1`, the Potency was 29.1 µM (active).
With `CCCSc1ccc2nc(NC(=O)OC)[nH]c2c1`, the “activity change, negative = inhibition” value was -22.1% (inactive).
Take `C/C(=N\O)c1ccc(OCC(=O)N2CCCCC2)cc1`: the “activity change, negative = inhibition” value is 0.394% (inactive).
With `Cc1nc2ccccc2n1Cc1ccc(Cl)cc1`, the Potency was 7.76 µM (active).
As to `O=C(CCN1CCN(CCO)CC1)N1c2ccccc2Sc2ccc(C(F)(F)F)cc21`, the “activity change, negative = inhibition” value was -9.12% (inactive).
For `c1ccc(CCNc2nc(-c3ccccc3)cs2)cc1`, the Potency was 5.49 µM (active).
For the compound `CCCCCCCC/C=C/C(=O)O`, the “activity change, negative = inhibition” value was -22.6% (inactive).
Regarding `CN1CCN(c2cc3c(nn2)Oc2ccccc2N3C)CC1`, the “activity change, negative = inhibition” value was 3.09% [at 23.9 µM] (inactive).
Same read-out and setting: with `C#C[C@]1(O)CC[C@H]2[C@@H]3CCc4cc(O)ccc4[C@H]3CC[C@@]21C` the figure was -34.5% (inactive); with `CC(C(=O)O)c1ccc(C(=O)c2cccs2)cc1` (configuration not stated), 7.5% (inactive).
Turning to `Cc1[nH]cnc1CN1CCc2c(c3ccccc3n2C)C1=O`, the Potency was 7.76 µM (active).
Consider `O=C(O)Cc1ccc(-c2ccccc2)cc1`, for which the “activity change, negative = inhibition” value is -0.075% (inactive).
Take `COc1cc2c3cc1Oc1cc(ccc1O)C[C@@H]1c4c(cc(OC)c(O)c4Oc4ccc(cc4)C[C@@H]3N(C)CC2)CC[N+]1(C)C`: the “activity change, negative = inhibition” value is -13.3% (inactive).
On the same count and under the same terms, with `c1ccc2sc(SSc3nc4ccccc4s3)nc2c1` the figure was 0.418% [at 23.9 µM] (inactive); with `CC(C)(C)c1nnc(NS(=O)(=O)c2ccc(N)cc2)s1`, 9.07% (inactive).

The target of a further assay is Cytochrome P450 2C9 (Homo sapiens) (UniProt P11712). Kind of assay: Cytochrome P450 family 2 subfamily C member 9 (CYP2C9) small molecule antagonists: luciferase biochemical (cell-free) qHTS assay (AID 1645842). Also: nearly all actives have a fitted effect of over 55% in size. Also: potency is read from the fitted curve at half-maximal effect. As to activity change, negative = inhibition: % is scaled to controls: 0 for no effect and ±100 for the full control effect. The settings on record: P450-Glo CYP2C9 enzyme assay, luciferin luminescence; series mostly up to 57.4 µM; activity change, negative = inhibition: at the top concentration. In a few lines:
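P450-Glo CYP2C9 system: proluciferin substrate with enzyme in mix containing 0.4% BSA, 10 min at room temperature, then NADPH regeneration solution added and incubated 1 h at 37C. Detection reagent stopped reaction; luminescence read after 20 min as RLU.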
In general terms: Quantitative high-throughput screening tests each substance at several concentrations.
With `c1ccc2sc(SN3CCOCC3)nc2c1`, the Potency is 10.7 µM (active) and 15.5 µM (active).
On to `Cc1c(Nc2ncccc2C(=O)O)cccc1C(F)(F)F`, for which the “activity change, negative = inhibition” value is -13.5% (inactive).
With `COc1ccc(-c2cc(=S)ss2)cc1`, the Potency is 11 µM (active).
The same measure, in the same setting: the same measure for `COC(=O)C1=C(C)NC(C)=C(C(=O)OCC(C)=O)C1c1ccccc1[N+](=O)[O-]` (configuration not stated): 8.71 µM (active).
As to `O=C(O)c1ccccc1Nc1cccc(C(F)(F)F)c1`, the “activity change, negative = inhibition” value is -2.29% (inactive).
The same measure, in the same setting: with `COC(=O)c1nc(Cl)c(Cl)nc1N` the figure was 10.4% (inactive).
As for `CCCCCCOc1ccccc1C(N)=O`, the Potency was 8.71 µM (active).
Same read-out and setting: the same measure for `Clc1ccccc1-c1nc(-c2ccncc2)no1`: 5.49 µM (active); for `O=C(/C=C/c1ccccc1)NCCO`: 5.49 µM (active).
Turning to `O=C(O)Cc1cccc(-c2cc(CCCCCCc3ccc(O[C@H]4O[C@H](CO)[C@@H](O)[C@H](O)[C@@H]4O)c(-c4cccc(CC(=O)O)c4)c3)ccc2O[C@H]2O[C@H](CO)[C@@H](O)[C@H](O)[C@@H]2O)c1`, the activity change, negative = inhibition is 11.7% [at 0.91 µM] (inactive).
The same measure, in the same setting: the same measure for `COC(=O)Nc1nc2ccc(C(=O)C3CC3)cc2[nH]1`: -11.4% (inactive).
With `C#CC1(O)CC[C@H]2[C@@H]3CCC4=CCCC[C@@H]4[C@H]3CC[C@@]21C` (some centres not stated), the Potency is 1.74 µM (active).
In the case of `CNC(=O)c1c(I)c(NC(=O)CCCCC(=O)Nc2c(I)c(C(=O)O)c(I)c(C(=O)NC)c2I)c(I)c(C(=O)O)c1I`, the “activity change, negative = inhibition” value is -5.69% (inactive).
As for `S=c1[nH]c2ccccc2s1`, the Potency was 15.9 µM (active).
Consider `CCCSc1ccc2nc(NC(=O)OC)[nH]c2c1`, for which the “activity change, negative = inhibition” value was 1.44% (inactive).
Turning to `C/C(=N\O)c1ccc(OCC(=O)N2CCCCC2)cc1`, the “activity change, negative = inhibition” value is -0.673% (inactive).
In the case of `Cc1nc2ccccc2n1Cc1ccc(Cl)cc1`, the Potency was 11 µM (active).
As for `O=C(CCN1CCN(CCO)CC1)N1c2ccccc2Sc2ccc(C(F)(F)F)cc21`, the “activity change, negative = inhibition” value is 0.374% (inactive).
For `c1ccc(CCNc2nc(-c3ccccc3)cs2)cc1`, the Potency is 5.49 µM (active).
Turning to `CCCCCCCC/C=C/C(=O)O`, the “activity change, negative = inhibition” value is -20.6% (inactive).
Take `Cc1ccc(O)c(-n2nc3ccccc3n2)c1`: the Potency was 4.36 µM (active).
As for `CN1CCN(c2cc3c(nn2)Oc2ccccc2N3C)CC1`, the “activity change, negative = inhibition” value was 12.8% [at 23.9 µM] (inactive).
With `CC(C(=O)O)c1ccc(C(=O)c2cccs2)cc1` (configuration not stated), the Potency was 7.76 µM (active).
Still for that read-out and setting: with `Cc1[nH]cnc1CN1CCc2c(c3ccccc3n2C)C1=O` the figure was 1.55 µM (active).
For the compound `O=C(O)Cc1ccc(-c2ccccc2)cc1`, the “activity change, negative = inhibition” value is -3.65% (inactive).
Still for that read-out and setting: with `COc1cc2c3cc1Oc1cc(ccc1O)C[C@@H]1c4c(cc(OC)c(O)c4Oc4ccc(cc4)C[C@@H]3N(C)CC2)CC[N+]1(C)C` the figure was 8.04% (inactive).
In the case of `CCCCC1C(=O)N(c2ccccc2)N(c2ccc(O)cc2)C1=O` (configuration not stated), the Potency is 8.71 µM (active).
`CCCCCCCCCCCCCCCC(=O)OC(C)C`: the “activity change, negative = inhibition” value was 4.23% (inactive).
Turning to `c1ccc2sc(SSc3nc4ccccc4s3)nc2c1`, the Potency is 9.52 µM (active).
Regarding `CC(C)(C)c1nnc(NS(=O)(=O)c2ccc(N)cc2)s1`, the “activity change, negative = inhibition” value was -14.9% (inactive).
